Unmarked numbers belong to inactive results. Inconclusive results are not listed. Where a call stands in place of a potency, no number is given. The source made the active and inactive calls. Calls follow the shape of the dose curve; as a rule, active = well fitted curve in the direction sought with a large enough effect; inconclusive = small, poorly fitted or top-dose-only effect, or another doubt; inactive = no such curve, though single readings can be large; an effect the other way counts as inactive or inconclusive.
Tests used:
[1] = target: Phospholipid hydroperoxide glutathione peroxidase GPX4 (Homo sapiens) (UniProt P36969); assay: Primary qHTS Assay for Inhibitors of Recombinant Selenoprotein Glutathione Peroxidase 4 (GPX4) (AID 1845192); also: nearly all actives have a fitted effect of over 65% in size
In short: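 qHTS, GR-coupled: GPX4 200 nM + cpd 30 min RT → GSH 1 mM, NADPH 0.5 mM, GR 100 nM → CHP 0.5 mM start; fluor 340/450 at t0 and t15 min; no-enzyme wells as control.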

[2] = target: Luciferin 4-monooxygenase (Photinus pyralis) (UniProt P08659); assay: Primary firefly luciferase (FLuc) qHTS assay for identification of artifact compounds. (AID 1845220); also: nearly all actives have a fitted effect of over 60% in size; also: potency is read from the fitted curve at half-maximal effect
In short: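 Reaction readout was CCD-imaged luminescence, taken 5 min after adding 10 nM purified firefly enzyme to compound-treated wells holding 10 uM luciferin and ATP in pH 7.6 buffer.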

[3] = Primary fluorescence-based thiol-reactive (MSTI) qHTS assay for identification of artifact compounds. (AID 1845221); also: nearly all actives have a fitted effect of over 65% in size; also: potency is read from the fitted curve at half-maximal effect
In short: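 Probe: MSTI 4 uM, PBS pH 7.4, 2% DMSO. Incubation 1 h, RT, light-protected. Readout fluorescence 525/598 nm.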

[4] = system: Nanoluciferase (engineered Oplophorus gracilirostris luciferase); assay: Primary Nanoluciferase (NLuc) qHTS assay for identification of artifact compounds. (AID 1845222);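 also: NLuc secreted into diluted conditioned medium of S16 cells; series mostly up to about 54 µM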
In short: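 Concentration-response data were obtained by luminescence after 5 min with Nano-Glo substrate at 1:100. The enzyme was diluted S16 NLuc-expressing cell medium, preincubated with compound for 15 min at RT. Curves were fitted with a 4-parameter Hill model.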

[5] = Primary redox qHTS assay for identification of artifact compounds. (AID 1845223)
In short: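 Redox-cycling detection via DTT (250 uM final) oxidation coupled to Amplex Red (25 uM)/HRP (250 mU/mL) in HBSS. 15 min preincubation plus 30 min after DTT, room temperature. Ex/Em 525/598 nm; 4-parameter Hill fit against DMSO and 10 uM DA3003.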

Phospholipid hydroperoxide glutathione peroxidase GPX4 (Homo sapiens), sequence (P36969 whole entry, looked up): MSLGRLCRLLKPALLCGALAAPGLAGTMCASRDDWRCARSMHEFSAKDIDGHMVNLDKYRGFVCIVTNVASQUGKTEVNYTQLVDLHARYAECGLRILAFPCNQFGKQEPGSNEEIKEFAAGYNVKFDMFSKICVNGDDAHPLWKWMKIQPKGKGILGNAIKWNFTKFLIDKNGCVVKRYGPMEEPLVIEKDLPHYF

SMILES | Potency [1] | Potency [2] | Potency [3] | Potency [4] | Potency [5]
CC(=O)O[C@@H]1C[C@@H](OC(C)=O)C(C)(C)/C=C/[C@H](C)[C@H](OC(C)=O)[C@@]2(O)C[C@H](C)[C@H](OC(=O)c3ccccc3)[C@@H]2/C=C/1C | inactive | inactive | inactive | inactive | inactive
C[C@@H]1C(=O)O[C@H]2[C@H](O)C34[C@H]5C[C@@H](C(C)(C)C)C36[C@@H](OC(=O)[C@@H]6O)O[C@@]4(C(=O)O5)[C@@]12O (stereo not given in full) | inactive | inactive | inactive | inactive | inactive
C[C@H](C/C=C/C(C)(C)O)[C@H]1CC[C@@]2(C)[C@@H]3[C@@H](O[C@@H]4O[C@H](CO)[C@@H](O)[C@H](O)[C@H]4O)C=C4C(CC[C@H](O)C4(C)C)[C@]3(C=O)CC[C@]12C (stereo not given in full) | inactive | inactive | inactive | inactive | inactive
O=C(NCc1ccc(F)cc1)C(=O)c1c[nH]c2ccccc12 | inactive | inactive | inactive | inactive | inactive
C[C@@H]1CCC2C(C)(C)[C@H](O)CC[C@]2(C)[C@@]12Cc1c(O)cc3c(c1O2)CNC3=O (stereo not given in full) | inactive | inactive | inactive | inactive | inactive
COC(=O)C1(C)c2[nH]c3ccccc3c2CCN1C(=O)CCl (stereo not given) | inactive | inactive | inactive | inactive | inactive
N#Cc1c(Oc2ccc(F)c(NC(=O)Cc3cccc(C(F)(F)F)c3)c2)ccc2nc(NC(=O)C3CC3)sc12 | inactive | inactive | inactive | inactive | inactive
COc1cc(OC)cc(C(=O)Nc2ccc(Cl)c(-c3nc4ccc(N(C)C)cc4[nH]3)c2)c1 | inactive | 8.49 µM (active) | 3.77 µM (active) | inactive | inactive
CC[C@@H](O)C[C@@H]1C(C)=C[C@@H]2CCCC[C@@H]2[C@@]1(C)C(=O)O | inactive | inactive | inactive | inactive | inactive
CSc1ccc(C(=O)N[C@@H]2CCCC[C@@H]2NC(=O)CNC(=O)c2cc(C(F)(F)F)ccc2NC(=O)NC(C)C)cc1 | inactive | inactive | inactive | inactive | inactive
C=C[C@H]1CN2CC[C@H]1C[C@@H]2C(O)c1ccnc2ccc(OC)cc12 (stereo not given in full) | inactive | inactive | inactive | inactive | inactive
N[C@@]1(C(=O)O)CC[C@H]2[C@H](C(=O)O)[C@H]21 | inactive | inactive | inactive | inactive | inactive
CC12CCC3c4ccc(OC5OC(C(=O)O)C(O)C(O)C5O)cc4CCC3C1CCC2O (stereo not given) | inactive | inactive | inactive | inactive | inactive
Cn1ncnc1COc1nn2c(-c3cc(F)ccc3F)nnc2cc1C(C)(C)C | inactive | inactive | inactive | inactive | inactive
CC1=CC(=O)CC(C)(C)C1/C=C/C(C)O[C@@H]1O[C@H](CO)[C@@H](O)[C@H](O)[C@H]1O[C@@H]1OC[C@](O)(CO)[C@H]1O (stereo not given in full) | inactive | inactive | inactive | inactive | inactive
COCCOc1ccc(N2CCN(CCn3ncc4c3nc(N)n3nc(-c5ccco5)nc43)CC2)cc1 | inactive | inactive | inactive | inactive | inactive
C=C(C(=O)O)C1CC2=C(C)CCCC2(C)C[C@@H]1O (stereo not given in full) | inactive | inactive | inactive | inactive | inactive
C[C@@H]1O[C@@H](OC[C@H]2O[C@@H](OC(CCCCc3ccc(O)cc3)CCc3ccc(O)cc3)[C@H](O)[C@@H](O)[C@@H]2O)[C@H](O)[C@H](O)[C@H]1O (stereo not given in full) | inactive | inactive | 7.93 µM (active) | inactive | inactive
Cc1cc(Nc2cc(N3CCN(C)CC3)nc(/C=C/c3ccccc3)n2)n[nH]1 | inactive | inactive | inactive | inactive | inactive
C=C(C)C1CCC2(C(=O)O)CCC3(C(=O)O)C(CCC4C5(C)CCC(O)C(C)(C(=O)O)C5CCC43C)C12 (stereo not given) | inactive | inactive | inactive | inactive | inactive
C=C(C)C(=O)OC1C(OC(C)=O)/C(C=O)=C\CC/C(CO)=C/C2OC(=O)C(=C)C21 (stereo not given) | inactive | inactive | inactive | inactive | inactive
